Measured values reported in the supplement of paper PMC11732987, “Enantioselective OTUD7B fragment discovery through chemoproteomics screening and high-throughput optimisation” (Communications Chemistry, 2025).

Legend:
Assay in all cases: log2 ratio of Biotin-Ahx-Ub-VS probe labelling (fragment/DMSO); higher = less target engagement (more negative = stronger competition), active = hit call of the paper (q ≤ 0.05, log2 ratio ≤ -1)
Conditions in all cases: compound concentration: 200 uM; treatment time: 3 h
USP19 = target: T1, USP19 (UniProt O94966)
T1 sequence (whole entry): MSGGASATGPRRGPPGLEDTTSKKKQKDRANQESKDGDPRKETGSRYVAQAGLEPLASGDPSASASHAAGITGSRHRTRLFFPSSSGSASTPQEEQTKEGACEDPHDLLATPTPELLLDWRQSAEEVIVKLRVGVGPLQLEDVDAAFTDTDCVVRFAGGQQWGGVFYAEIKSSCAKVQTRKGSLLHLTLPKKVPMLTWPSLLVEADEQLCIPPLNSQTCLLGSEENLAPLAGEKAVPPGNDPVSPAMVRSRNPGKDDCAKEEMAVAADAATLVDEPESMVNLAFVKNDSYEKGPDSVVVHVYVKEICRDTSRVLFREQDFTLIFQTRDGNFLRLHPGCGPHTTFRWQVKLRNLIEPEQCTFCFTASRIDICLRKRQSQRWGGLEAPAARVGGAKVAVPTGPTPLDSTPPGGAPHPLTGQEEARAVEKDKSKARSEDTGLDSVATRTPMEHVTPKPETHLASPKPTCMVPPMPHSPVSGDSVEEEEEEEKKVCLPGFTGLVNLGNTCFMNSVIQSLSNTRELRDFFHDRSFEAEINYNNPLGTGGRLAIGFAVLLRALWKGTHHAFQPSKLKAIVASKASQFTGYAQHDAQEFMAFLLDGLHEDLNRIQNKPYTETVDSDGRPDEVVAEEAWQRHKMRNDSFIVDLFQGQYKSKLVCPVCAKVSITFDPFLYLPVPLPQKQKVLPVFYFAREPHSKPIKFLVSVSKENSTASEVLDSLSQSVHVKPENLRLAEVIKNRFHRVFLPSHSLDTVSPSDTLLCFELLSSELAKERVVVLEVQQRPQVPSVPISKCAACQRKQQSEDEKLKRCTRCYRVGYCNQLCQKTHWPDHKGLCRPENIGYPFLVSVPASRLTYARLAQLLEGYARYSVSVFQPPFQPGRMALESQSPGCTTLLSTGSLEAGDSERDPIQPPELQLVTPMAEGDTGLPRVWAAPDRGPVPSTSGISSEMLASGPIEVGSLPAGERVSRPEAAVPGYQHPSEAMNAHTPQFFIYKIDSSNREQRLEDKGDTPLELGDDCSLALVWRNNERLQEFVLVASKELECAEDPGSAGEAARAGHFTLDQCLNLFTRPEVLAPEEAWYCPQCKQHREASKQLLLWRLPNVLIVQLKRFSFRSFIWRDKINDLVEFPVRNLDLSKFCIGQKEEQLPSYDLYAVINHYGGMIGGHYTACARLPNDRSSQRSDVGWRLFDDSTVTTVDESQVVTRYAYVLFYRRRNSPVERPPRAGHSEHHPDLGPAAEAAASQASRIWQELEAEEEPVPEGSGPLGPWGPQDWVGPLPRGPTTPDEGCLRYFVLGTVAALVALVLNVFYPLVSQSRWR
Method in brief: (§1)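 Values give the average log2 ratio of fragment to vehicle, assessed by unpaired t-test on global-median-normalised Spectronaut label-free quantities. Proteins needed ≥2 unique peptides. HEK293T lysate (495 µg per sample) was treated in triplicate with fragment at 200 µM or vehicle for 3 h and then with Biotin-Ahx-Ub-VS at 0.5 µM final for 1 h. Labelled DUBs were NeutrAvidin-enriched, digested and run by diaPASEF LC-MS/MS.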

USP22 = target: T2, USP22 (UniProt Q9UPT9)
T2 sequence (whole entry): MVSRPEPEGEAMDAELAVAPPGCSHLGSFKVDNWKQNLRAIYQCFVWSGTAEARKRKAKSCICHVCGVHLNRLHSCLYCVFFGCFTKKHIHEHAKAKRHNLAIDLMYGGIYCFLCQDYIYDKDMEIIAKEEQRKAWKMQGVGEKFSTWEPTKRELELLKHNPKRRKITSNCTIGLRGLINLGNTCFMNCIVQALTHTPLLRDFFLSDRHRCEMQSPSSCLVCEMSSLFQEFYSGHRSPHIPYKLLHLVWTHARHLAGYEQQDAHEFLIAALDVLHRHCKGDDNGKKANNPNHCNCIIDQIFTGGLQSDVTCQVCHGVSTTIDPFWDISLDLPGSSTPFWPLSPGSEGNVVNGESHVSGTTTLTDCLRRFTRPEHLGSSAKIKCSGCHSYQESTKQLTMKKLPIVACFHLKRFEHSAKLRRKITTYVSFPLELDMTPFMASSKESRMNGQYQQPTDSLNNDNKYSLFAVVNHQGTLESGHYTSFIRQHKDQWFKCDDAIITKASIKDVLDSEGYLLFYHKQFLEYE
Method in brief: as §1

USP24 = USP24 (UniProt Q9UPU5)
Chain of USP24 (Q9UPU5 whole entry): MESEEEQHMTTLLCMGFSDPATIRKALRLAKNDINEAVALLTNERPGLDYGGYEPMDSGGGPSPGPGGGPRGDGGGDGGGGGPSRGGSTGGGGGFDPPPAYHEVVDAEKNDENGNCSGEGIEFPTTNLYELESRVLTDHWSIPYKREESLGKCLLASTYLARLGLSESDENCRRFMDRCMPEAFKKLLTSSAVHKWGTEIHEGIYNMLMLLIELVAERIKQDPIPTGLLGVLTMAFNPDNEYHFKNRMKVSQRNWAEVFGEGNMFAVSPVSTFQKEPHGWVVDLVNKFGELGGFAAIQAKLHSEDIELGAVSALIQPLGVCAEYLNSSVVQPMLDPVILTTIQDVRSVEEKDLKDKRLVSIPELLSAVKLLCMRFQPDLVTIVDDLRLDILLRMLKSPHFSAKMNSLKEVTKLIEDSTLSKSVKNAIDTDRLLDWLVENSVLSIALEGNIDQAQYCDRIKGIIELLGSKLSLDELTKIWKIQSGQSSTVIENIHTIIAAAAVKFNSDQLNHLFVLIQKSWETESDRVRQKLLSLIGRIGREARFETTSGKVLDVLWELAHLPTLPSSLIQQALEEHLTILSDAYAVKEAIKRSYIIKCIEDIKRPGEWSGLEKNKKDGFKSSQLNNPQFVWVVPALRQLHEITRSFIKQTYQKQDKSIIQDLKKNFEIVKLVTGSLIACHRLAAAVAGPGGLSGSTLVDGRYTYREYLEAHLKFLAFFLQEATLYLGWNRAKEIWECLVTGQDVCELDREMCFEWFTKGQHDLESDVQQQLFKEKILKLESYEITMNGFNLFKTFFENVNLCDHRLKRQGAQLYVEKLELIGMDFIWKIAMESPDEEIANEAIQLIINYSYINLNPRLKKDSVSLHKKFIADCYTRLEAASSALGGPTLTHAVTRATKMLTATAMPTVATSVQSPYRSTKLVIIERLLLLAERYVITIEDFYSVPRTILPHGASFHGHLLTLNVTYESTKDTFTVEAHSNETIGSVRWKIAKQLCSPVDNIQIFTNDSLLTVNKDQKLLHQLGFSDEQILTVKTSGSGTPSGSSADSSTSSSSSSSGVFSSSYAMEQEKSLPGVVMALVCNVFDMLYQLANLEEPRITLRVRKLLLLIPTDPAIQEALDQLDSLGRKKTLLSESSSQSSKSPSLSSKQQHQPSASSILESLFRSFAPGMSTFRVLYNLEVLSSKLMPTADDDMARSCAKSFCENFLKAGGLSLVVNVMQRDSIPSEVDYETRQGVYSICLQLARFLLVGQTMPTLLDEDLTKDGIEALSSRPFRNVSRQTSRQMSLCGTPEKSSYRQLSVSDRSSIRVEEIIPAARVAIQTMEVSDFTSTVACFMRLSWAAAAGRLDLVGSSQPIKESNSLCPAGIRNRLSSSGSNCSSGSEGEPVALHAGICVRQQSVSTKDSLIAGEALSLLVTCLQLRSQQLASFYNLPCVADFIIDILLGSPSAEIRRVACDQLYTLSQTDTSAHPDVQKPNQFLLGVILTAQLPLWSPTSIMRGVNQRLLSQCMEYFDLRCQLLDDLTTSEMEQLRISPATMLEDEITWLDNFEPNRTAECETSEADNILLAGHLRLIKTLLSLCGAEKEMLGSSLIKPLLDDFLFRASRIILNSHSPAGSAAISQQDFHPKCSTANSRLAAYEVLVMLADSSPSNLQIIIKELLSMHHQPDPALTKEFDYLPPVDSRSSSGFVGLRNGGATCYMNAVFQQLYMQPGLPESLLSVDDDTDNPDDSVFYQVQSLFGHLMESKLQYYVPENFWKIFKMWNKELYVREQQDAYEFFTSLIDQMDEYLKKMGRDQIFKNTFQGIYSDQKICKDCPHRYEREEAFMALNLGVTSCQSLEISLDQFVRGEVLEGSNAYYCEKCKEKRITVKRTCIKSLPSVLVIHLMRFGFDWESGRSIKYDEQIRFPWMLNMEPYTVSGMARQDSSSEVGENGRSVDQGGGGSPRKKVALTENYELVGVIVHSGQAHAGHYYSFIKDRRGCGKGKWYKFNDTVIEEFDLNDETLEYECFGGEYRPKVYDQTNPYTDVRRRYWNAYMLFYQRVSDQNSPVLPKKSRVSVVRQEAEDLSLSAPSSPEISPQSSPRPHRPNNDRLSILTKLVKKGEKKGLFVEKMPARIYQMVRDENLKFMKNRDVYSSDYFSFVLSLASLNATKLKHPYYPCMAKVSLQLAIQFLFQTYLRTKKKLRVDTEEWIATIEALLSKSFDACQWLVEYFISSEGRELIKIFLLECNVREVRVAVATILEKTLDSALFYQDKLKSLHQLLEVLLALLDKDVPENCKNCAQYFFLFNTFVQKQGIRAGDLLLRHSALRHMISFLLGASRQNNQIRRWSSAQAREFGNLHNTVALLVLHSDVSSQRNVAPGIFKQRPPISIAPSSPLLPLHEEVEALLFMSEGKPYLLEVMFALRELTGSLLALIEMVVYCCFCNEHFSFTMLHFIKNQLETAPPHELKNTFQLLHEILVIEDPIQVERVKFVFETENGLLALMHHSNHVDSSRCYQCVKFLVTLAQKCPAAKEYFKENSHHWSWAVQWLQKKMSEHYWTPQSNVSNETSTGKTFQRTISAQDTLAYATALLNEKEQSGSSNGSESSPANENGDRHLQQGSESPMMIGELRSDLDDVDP
Method in brief: as §1

USP25 = target: T3, USP25 (UniProt Q9UHP3)
T3 sequence (whole entry): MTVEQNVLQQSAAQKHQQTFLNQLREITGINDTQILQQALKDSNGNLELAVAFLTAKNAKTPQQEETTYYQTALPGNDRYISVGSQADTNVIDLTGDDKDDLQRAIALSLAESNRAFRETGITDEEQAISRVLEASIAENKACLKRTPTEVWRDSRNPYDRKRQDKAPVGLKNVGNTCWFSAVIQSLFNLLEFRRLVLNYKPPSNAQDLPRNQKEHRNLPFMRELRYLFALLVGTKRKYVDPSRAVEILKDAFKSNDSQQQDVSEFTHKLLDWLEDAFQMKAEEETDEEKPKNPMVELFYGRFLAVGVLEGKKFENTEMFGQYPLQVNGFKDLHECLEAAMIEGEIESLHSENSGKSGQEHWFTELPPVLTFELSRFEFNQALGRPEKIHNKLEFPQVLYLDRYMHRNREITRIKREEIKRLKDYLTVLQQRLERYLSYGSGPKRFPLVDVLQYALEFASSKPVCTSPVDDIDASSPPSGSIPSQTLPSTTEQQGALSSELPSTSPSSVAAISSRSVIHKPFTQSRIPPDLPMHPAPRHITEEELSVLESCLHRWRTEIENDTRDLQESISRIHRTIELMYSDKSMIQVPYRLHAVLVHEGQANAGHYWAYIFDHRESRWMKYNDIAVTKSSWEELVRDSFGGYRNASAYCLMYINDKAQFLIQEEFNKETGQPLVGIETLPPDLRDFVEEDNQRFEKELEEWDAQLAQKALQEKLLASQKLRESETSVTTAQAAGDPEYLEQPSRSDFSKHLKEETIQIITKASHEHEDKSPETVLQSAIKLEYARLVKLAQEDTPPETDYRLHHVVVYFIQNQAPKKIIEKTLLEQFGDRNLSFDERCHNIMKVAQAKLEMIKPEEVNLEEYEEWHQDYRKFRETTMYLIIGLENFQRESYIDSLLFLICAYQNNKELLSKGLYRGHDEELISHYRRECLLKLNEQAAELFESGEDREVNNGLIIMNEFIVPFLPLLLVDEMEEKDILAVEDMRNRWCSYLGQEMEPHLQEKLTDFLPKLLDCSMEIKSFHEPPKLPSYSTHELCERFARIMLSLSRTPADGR
Method in brief: as §1

USP28 = target: T4, USP28 (UniProt Q96RU2)
T4 sequence (whole entry): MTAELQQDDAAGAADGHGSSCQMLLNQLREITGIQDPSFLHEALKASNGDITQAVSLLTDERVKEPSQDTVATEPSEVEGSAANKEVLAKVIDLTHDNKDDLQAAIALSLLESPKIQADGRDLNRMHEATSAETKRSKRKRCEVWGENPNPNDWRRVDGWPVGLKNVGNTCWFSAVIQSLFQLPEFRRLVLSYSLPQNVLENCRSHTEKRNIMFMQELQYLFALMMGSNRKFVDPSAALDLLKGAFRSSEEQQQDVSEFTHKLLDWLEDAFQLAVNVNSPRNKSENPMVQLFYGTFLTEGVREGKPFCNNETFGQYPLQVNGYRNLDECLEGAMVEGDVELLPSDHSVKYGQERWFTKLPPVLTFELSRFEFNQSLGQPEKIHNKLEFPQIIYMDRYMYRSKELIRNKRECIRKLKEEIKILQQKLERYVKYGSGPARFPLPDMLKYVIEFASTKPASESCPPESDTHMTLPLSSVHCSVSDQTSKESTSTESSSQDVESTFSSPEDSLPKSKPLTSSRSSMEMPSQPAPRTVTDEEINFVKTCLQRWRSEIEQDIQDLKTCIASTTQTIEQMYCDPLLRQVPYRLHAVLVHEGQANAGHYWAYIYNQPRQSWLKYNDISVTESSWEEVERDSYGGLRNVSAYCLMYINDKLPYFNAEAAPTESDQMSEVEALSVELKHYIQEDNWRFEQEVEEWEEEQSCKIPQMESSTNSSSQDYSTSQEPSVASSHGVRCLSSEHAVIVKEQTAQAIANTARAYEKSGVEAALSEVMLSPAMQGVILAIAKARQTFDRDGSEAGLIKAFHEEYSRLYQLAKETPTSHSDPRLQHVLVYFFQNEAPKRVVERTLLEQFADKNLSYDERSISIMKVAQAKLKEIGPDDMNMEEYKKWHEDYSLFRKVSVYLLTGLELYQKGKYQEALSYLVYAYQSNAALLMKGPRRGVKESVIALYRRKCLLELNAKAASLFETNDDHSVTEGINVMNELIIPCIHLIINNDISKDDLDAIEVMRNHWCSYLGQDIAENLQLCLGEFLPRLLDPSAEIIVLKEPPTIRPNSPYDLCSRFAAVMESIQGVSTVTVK
Method in brief: as §1

Measured: log2 ratio of Biotin-Ahx-Ub-VS probe labelling

O=C(CCl)NCC1(c2ccccc2)CC1
inactive: USP19 -0.058 | USP22 0.0204 | USP24 -0.208 | USP25 -0.366 | USP28 -0.447
